The values that follow come from PubChem BioAssay.

Activity calls are given as the source filed them. Unless noted, how the calls were made is not given here.

Test [1] has as its system Wnt5a (protein binding on small-molecule microarray). Kind of test: Wnt5a binders on small-molecule microarray, primary screen, biophysical, 635/667 nm fluorescence (AID 1142).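 Further: fluorescence read at 667 nm with signal to noise per printed feature.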 The following applies: 635 nm fluorescence, higher = more signal.
Test [2] in a line: cell viability in Huh7 cells, primary screen, cytotoxicity control for HCV replication inhibitor project, CellTiter-Glo luminescence, basal, 48 h (AID 1143).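 Further: Huh7 hepatoma cells carrying a hepatitis C replication reporter with no stimulus; test concentration not given here.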 The following applies: Huh7 HCV replicon, higher = more signal, called active from +8 up or from −8 down.
The nature of test [3]: P. aeruginosa biofilm formation inhibitors, primary screen, PAO1 strain, BacTiter-Glo luminescence, LB-PBS (AID 1144). The following applies: 12 h, higher = more signal.
The nature of test [4]: CREB reporter modulators without forskolin, primary screen, cell-based, PC12, CRE-LacZ reporter, unstimulated (AID 1145). Particulars: no forskolin, luminescence, 4.5 h, higher = more signal, called active from +8 up or from −8 down.
A short description of test [5]: CREB reporter modulators under forskolin, primary screen, cell-based, PC12, CRE-LacZ reporter, forskolin-stimulated (AID 1146).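 Further: PC12 cells with 6xCRE LacZ reporter stimulated by forskolin 10 µM; beta-galactosidase reporter signal reflecting CREB driven transcription.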 The following applies: luminescence, 4.5 h, higher = more signal, called active from +8 up or from −8 down.
Test [6] has as its target Streptavidin (Streptomyces avidinii) (UniProt P22629). Kind of test: streptavidin binders on small-molecule microarray, primary screen, artefact control for SMM compound annotation, biophysical, 635/667 nm fluorescence (AID 1147).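 Further: signal reflects streptavidin binding to arrayed compounds as a control protein.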 The following applies: streptavidin binding, higher = more signal.
A short description of test [7]: small-molecule binders of probe aInhba, primary screen, biochemical, small-molecule microarray, 635/667 nm fluorescence (AID 1148).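 Further: score merges 667nm spot fluorescence with signal-to-noise for antibody binding to printed compounds.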 Particulars: higher = more signal.
In test [8] the target is Torsin-1A (Homo sapiens) (UniProt O14656). As to the kind of experiment: torsin A binders from cell lysate, primary screen, small-molecule microarray, wild-type, 635/667 nm (AID 1149). Particulars: COS7 hTOR1A-WT lysate, 635 nm fluorescence, higher = more signal.
Torsin-1A (Homo sapiens), sequence (O14656 whole entry, looked up): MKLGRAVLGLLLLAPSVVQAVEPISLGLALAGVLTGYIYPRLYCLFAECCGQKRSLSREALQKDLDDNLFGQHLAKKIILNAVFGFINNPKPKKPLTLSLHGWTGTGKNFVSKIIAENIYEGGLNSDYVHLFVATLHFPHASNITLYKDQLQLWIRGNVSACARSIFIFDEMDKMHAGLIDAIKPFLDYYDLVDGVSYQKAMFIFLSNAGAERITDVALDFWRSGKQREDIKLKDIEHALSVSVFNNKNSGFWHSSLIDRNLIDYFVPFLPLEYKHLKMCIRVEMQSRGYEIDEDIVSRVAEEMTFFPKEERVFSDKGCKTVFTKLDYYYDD
Test [9] has the same target. As to the kind of experiment: small-molecule binders of mutant TOR1A in lysate, primary screen, cell lysate, small-molecule microarray, COS7 lysate, 635/667 nm fluorescence (AID 1150).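 Further: score pools 667 nm emission and signal to noise measuring lysate protein binding.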 Particulars: COS7 hTOR1A mutant lysate, 635 nm fluorescence, higher = more signal.
Test [10] relates to Sonic hedgehog protein (Shh). Kind of test: small-molecule binders of Shh protein, primary screen, biochemical, small-molecule microarray, 635/667 nm fluorescence (AID 1151).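 Further: Shh protein binding to compounds spotted on small-molecule microarray slides; score combines spot fluorescence intensity with signal-to-noise across triplicate slides.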 The following applies: small-molecule microarray binding, 635 nm fluorescence; higher = more signal.
The nature of test [11]: E. coli DRC41 culture turbidity changes, primary screen, E. coli filamentation inducer project, strain DRC41, OD650, 48 h (AID 1152).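 Further: E. coli MC1000 strain DRC41 lacking acrAB efflux pump and sulA.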 Particulars: E. coli DRC41 (acrAB sulA), higher = more signal, called active from +8 up or from −8 down.
The nature of test [12]: small-molecule binders of probe aLefty1, primary screen, biochemical, small-molecule microarray, 635/667 nm fluorescence (AID 1153).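 Further: score merges spot fluorescence with signal-to-noise ratio from the scanned slide images.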 Particulars: higher = more signal.
Test [13] is described as follows: PSAC antagonists in infected red cells, primary screen, cell-based, P. falciparum Indochina, OD700, 1 h (AID 1154). Particulars: P. falciparum Indochina infected RBC osmotic lysis, higher = more signal, called active from +8 up or from −8 down.
A short description of test [14]: PSAC antagonists in infected red cells, primary screen, cell-based, P. falciparum Indochina, OD700, 2 h (AID 1155).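 Further: lysis reports solute entry through the parasite surface anion channel PSAC; channel blockers reduce lysis of infected cells.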 Particulars: P. falciparum Indochina infected erythrocytes, osmotic lysis OD700; higher = more signal, called active from +8 up or from −8 down.
Test [15] in a line: osmotic lysis modulators in infected erythrocytes, primary screen, PSAC antagonist project, cell-based, P. falciparum Indochina, OD700, 3 h (AID 1156). The following applies: higher = more signal, called active from +8 up or from −8 down.
The nature of test [16]: PSAC antagonists in infected red cells, primary screen, cell-based, P. falciparum Indochina, OD700, 18 h (AID 1157). The following applies: P. falciparum Indochina infected erythrocytes, osmotic lysis OD700, 18 h; higher = more signal, called active from +8 up or from −8 down.
The nature of test [17]: modulators of S6 phosphorylation in cells, primary screen, cell-based, A549, cytoblot, luminescence, serum-stimulated (AID 1158).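 Further: serum-stimulated A549 lung adenocarcinoma cells; signal is phosphorylated S6 detected by cytoblot immunostaining with HRP secondary.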 Particulars: A549 phospho-S6 cytoblot, 5 h, higher = more signal.
The target in test [18] is NADPH oxidase 2 (Homo sapiens) (UniProt P04839). Kind of test: NOX2-dependent H2O2 signal modulators, primary screen, NOX inhibitor project, cell-based, HEK293-NOX2, PMA-stimulated, Amplex Red fluorescence (AID 1159). Further: test concentration not given here. Particulars: 45 min, higher = more signal, called active from +8 up or from −8 down.
NADPH oxidase 2 (Homo sapiens), sequence (P04839 whole entry, looked up): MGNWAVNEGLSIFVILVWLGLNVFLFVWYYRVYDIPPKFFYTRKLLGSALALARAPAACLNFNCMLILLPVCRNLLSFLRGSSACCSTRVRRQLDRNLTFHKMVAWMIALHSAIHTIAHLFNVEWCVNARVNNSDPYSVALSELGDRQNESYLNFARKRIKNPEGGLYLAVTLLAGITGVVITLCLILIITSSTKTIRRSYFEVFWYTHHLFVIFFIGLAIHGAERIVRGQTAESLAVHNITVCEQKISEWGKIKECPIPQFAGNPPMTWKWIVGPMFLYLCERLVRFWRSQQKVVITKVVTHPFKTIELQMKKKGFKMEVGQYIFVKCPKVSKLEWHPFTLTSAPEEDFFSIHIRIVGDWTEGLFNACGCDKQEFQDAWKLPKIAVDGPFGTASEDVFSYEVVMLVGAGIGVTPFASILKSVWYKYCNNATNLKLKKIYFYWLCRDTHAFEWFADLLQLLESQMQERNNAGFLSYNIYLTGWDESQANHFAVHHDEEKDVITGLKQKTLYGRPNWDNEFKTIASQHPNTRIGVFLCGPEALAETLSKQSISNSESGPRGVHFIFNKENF
In test [19] the target is NADPH oxidase 4 (Homo sapiens) (UniProt Q9NPH5). As to the kind of experiment: NOX4-dependent H2O2 signal modulators, primary screen, NOX inhibitor project, cell-based, HEK293-NOX4, tetracycline-induced, Amplex Red fluorescence (AID 1160). The following applies: 45 min, higher = more signal, called active from +8 up or from −8 down.
NADPH oxidase 4 (Homo sapiens), sequence (Q9NPH5 whole entry, looked up): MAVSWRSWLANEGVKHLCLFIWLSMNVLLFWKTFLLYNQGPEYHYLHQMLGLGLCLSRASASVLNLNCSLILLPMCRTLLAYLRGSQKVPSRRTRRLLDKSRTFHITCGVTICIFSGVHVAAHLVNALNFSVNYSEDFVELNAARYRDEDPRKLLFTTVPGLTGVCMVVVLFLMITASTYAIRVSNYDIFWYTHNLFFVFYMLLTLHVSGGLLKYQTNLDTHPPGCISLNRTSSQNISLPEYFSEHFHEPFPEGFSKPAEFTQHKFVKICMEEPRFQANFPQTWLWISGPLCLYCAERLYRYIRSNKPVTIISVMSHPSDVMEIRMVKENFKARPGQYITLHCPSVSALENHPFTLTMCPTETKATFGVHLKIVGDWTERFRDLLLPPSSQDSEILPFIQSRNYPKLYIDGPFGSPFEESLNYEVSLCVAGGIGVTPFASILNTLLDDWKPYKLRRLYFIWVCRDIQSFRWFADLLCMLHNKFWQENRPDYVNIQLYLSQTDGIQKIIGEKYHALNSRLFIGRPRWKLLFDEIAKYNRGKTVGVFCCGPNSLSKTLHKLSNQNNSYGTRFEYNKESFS
For test [20], the target named is NADPH oxidase 5 (Homo sapiens) (UniProt Q96PH1). As to the kind of experiment: NOX5-dependent H2O2 signal modulators, primary screen, NOX inhibitor project, cell-based, HEK293-NOX5, Amplex Red fluorescence (AID 1161). The following applies: HEK293-NOX5, ionomycin, 45 min, higher = more signal.
NADPH oxidase 5 (Homo sapiens), sequence (Q96PH1 whole entry, looked up): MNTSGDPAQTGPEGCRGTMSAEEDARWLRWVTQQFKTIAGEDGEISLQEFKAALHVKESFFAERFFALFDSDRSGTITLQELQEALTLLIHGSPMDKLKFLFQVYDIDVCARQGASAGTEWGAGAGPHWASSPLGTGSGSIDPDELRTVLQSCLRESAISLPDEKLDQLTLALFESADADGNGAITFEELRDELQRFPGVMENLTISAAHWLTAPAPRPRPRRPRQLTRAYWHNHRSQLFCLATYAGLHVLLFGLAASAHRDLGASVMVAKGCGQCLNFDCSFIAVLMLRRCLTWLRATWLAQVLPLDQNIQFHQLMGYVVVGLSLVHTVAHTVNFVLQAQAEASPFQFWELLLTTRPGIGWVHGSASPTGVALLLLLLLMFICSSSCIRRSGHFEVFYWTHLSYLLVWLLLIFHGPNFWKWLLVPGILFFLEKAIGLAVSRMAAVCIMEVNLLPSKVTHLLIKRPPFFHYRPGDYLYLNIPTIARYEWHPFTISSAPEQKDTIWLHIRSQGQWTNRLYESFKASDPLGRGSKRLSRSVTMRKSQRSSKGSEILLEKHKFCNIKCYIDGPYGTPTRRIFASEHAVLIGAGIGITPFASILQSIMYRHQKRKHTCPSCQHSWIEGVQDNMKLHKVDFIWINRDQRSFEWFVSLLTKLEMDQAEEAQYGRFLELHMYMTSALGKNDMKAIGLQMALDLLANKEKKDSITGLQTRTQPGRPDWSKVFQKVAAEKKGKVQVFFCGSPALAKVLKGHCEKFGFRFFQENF

Streptavidin (Streptomyces avidinii), sequence (P22629 whole entry, looked up): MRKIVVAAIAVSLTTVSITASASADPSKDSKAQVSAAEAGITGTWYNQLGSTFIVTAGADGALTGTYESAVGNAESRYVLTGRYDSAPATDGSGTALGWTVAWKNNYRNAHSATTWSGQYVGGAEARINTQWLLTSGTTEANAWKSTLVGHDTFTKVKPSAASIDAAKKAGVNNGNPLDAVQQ

Consider `CCc1cccc(NC(=O)O[C@H]2[C@H](OC(=O)Nc3ccccc3-c3ccccc3)[C@H](OC(=O)Nc3ccccc3-c3ccccc3)[C@@H](OC)O[C@@H]2CO)c1`, for which the composite z-score in test [1] was determined as 0.947; in test [6], 0.284; in test [7], 0.0345; in the test with Torsin-1A (Homo sapiens) [8], 0.762; in the test with Torsin-1A (Homo sapiens) [9], 0.875; in [10] it was 2.18. This compound also gave a composite z-score in [12] of 0.0442. In addition, the z-score in test [2] was -5.67 (inactive); in [3], -1.82 (inactive); in test [4], -0.506 (inactive); in test [5] it was -0.238 (inactive); in [11], -1.98 (inactive); in [13] it was 3.88 (inactive). Besides, the z-score in test [14] is 1.84 (inactive); in test [15], 0.17 (inactive); in test [16], 1.77 (inactive); in test [17], 0.371; in test [18] it was -3.06 (inactive); in test [19], -0.477 (inactive). This compound also registered a z-score in test [20] of -1.01.
Consider `CCCCC(=C=CC[C@@H](O)c1ccccc1OCCO)C[C@@H](O)c1ccccn1`, for which the composite z-score was -0.11 in [1]; -0.231 in test [6]; -0.024 in test [7]; -0.245 with Torsin-1A (Homo sapiens) [8]; 0.495 in the test with Torsin-1A (Homo sapiens) [9]; 0.897 in test [10]. This compound registered a composite z-score in test [12] of -0.0192. The z-score is -0.675 (inactive) in [2]; -0.138 (inactive) in test [3]; 2.72 (inactive) in test [4]; -0.446 (inactive) in test [5]; 0.142 (inactive) in test [11]; 11.3 (active) in test [13]. Besides, the z-score in test [14] was 1.51 (inactive); in test [15] it was 1.02 (inactive); in test [16], 0.894 (inactive); in test [17], -0.261; in test [18], 1.32 (inactive); in [19] it was -0.281 (inactive). In test [20], this compound displayed a z-score of -1.41.
Take `COC(=O)[C@@]1(Cc2ccc(F)cc2)[C@H]2c3cc(C(=O)N4CCCC4)n(C[C@H](O)CO)c3C[C@H]2CN1C(=O)c1ccccc1`: the composite z-score in test [1] is 0.943; in test [6], 1.12; in test [7], 0.674; in the test with Torsin-1A (Homo sapiens) [8], 0.0277; with Torsin-1A (Homo sapiens) [9], 0.332; in [10], -0.545. Also, the composite z-score in test [12] came to 0.873. Further, the z-score was 0.0849 (inactive) in test [2]; 0.339 (inactive) in [3]; 0.0075 (inactive) in test [4]; -0.101 (inactive) in [5]; -1.62 (inactive) in test [11]; 1.41 (inactive) in [13]. The z-score is 0.542 (inactive) in [14]; 0.396 (inactive) in test [15]; 0.668 (inactive) in test [16]; -0.0929 in [17]; 0.709 (inactive) in test [18]; -0.364 (inactive) in test [19]. The z-score in test [20] is -2.49.
In the case of `CCOC(=O)C1=CC[C@@H](c2ccccc2)N(S(=O)(=O)c2ccc(C)cc2)[C@@H]1C#N`, the composite z-score is 0.0432 in [1]; 0.814 in [6]; -0.128 in [7]; 0.0512 with Torsin-1A (Homo sapiens) [8]; 0.291 with Torsin-1A (Homo sapiens) [9]; -0.0766 in test [10]. The composite z-score in test [12] worked out at 0.082. Also, the z-score in [2] was -2.54 (inactive); in [3] it was -0.232 (inactive); in test [4], -0.266 (inactive); in test [5], 40.6 (active); in test [11], 0.49 (inactive); in test [13], 4.46 (inactive). In addition, the z-score in test [14] was 0.804 (inactive); in [15], 0.0758 (inactive); in test [16], 1 (inactive); in test [17], -0.268; in test [18], 0.224 (inactive); in test [19] it was -0.615 (inactive). Moreover, the z-score in [20] was -0.14.
